{"source": "the supplement of paper PMC10338343", "note": "± gives the standard deviation.", "data": [{"system": "MILI (PIWIL2) piRISC loaded with L1MC piRNA (26 nt)", "assay": "pre-steady-state target cleavage rate (min^-1); guide: L1MC piRNA 5'p-UAACUAAAUACUAUGCAAGCUGUAGG; MIWI and MILI are mouse PIWI proteins and EfPiwi is from a freshwater sponge; tags in brackets are library labels; higher = faster piRNA-guided slicing of the target", "settings": "auxiliary factor: 500 nM mouse GTSF1", "outline": "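The method was Cleave-'n-Seq, in which uncleaved targets from a transcribed, DNA-blocked target RNA library were sequenced after exposure to active affinity-purified piRISC carrying one synthetic guide, with or without GTSF1 partner protein. Reactions contained 0.1 nM library, 1 nM piRISC and, where present, 500 nM GTSF1 in HEPES–potassium acetate buffer at 33 °C for 0–8 or 0–960 min. Reads were normalised to depth and to weakly complementary targets, three trials were pooled, and k3 was capped at 0.0001 min^-1. The pre-steady-state cleavage rate came from a burst-and-steady-state fit.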", "values": [{"sequence": "UCCUGGAUGUGCUUGCAUAGUAUUUUGUUA", "pre-steady-state target cleavage rate": "0.0696 ± 0.019"}, {"sequence": "UCCUCCUACAGCUUCGAUAGUAUUUAGUUA", "pre-steady-state target cleavage rate": "0.26 ± 0.017"}, {"sequence": "UCCUGGUACAGCUUGCUUAGUAUUUAGUUA", "pre-steady-state target cleavage rate": "0.219 ± 0.024"}, {"sequence": "UCCUGCUACAGCUUGGUUAGUAUUUAGUAA", "pre-steady-state target cleavage rate": "0.148 ± 0.021"}, {"sequence": "UCCUGCUACAGCUUGCAUAGUAUUUAGUCA", "pre-steady-state target cleavage rate": "0.202 ± 0.033"}, {"sequence": "UCCUCCUACAGCAUGCAUAGUAAUUAGUUA", "pre-steady-state target cleavage rate": "0.251 ± 0.024"}, {"sequence": "UCCUGCUACAGGUUGCAUACUAUUUAGUUA", "pre-steady-state target cleavage rate": "0.0385 ± 0.0068"}, {"sequence": "UCCUGGUAGAGCUUGCAUAGUAUUUAGUAA", "pre-steady-state target cleavage rate": "0.206 ± 0.013"}, {"sequence": "UCCUGGUACAGCUUGCAUAGUAUAAUGUUA", "pre-steady-state target cleavage rate": "0.175 ± 0.036"}, {"sequence": "UCCUGGUACAGCUUGCAUAGUAUUCUAGUUA", "pre-steady-state target cleavage rate": "0.353 ± 0.088"}, {"sequence": "UCCUGGUACAGCUUGCAUAGUAUUUAGUA", "pre-steady-state target cleavage rate": "0.226 ± 0.031"}, {"sequence": "UCCUGGUACAGCUUGCAUAGUAUCUUAGUUA", "pre-steady-state target cleavage rate": "0.188 ± 0.031"}, {"sequence": "UCCUGGUACAGCUUGCAUAGUGUUUAGUUA", "pre-steady-state target cleavage rate": "0.162 ± 0.026"}, {"sequence": "UCCUGGAACACUUGCAUAGUAUUUAGUUA", "pre-steady-state target cleavage rate": "0.194 ± 0.017"}, {"sequence": "UCCUGGAACAAGCUUGCAUAGUAUUUAGUUA", "pre-steady-state target cleavage rate": "0.224 ± 0.012"}, {"sequence": "UCCUGGAUGACGCUUGCAUAGUAUUUAGUUA", "pre-steady-state target cleavage rate": "0.211 ± 0.022"}, {"sequence": "UCCUGGAACAGCAUGCAUUGUAUUUAGUUA", "pre-steady-state target cleavage rate": "0.204 ± 0.016"}, {"sequence": "UCCUGCUCACAGCUUGCAUAGUAUUUAGUUA", "pre-steady-state target cleavage rate": "0.351 ± 0.019"}, {"sequence": "UCCUGGAUGAUCUUGCAUAGUAUUUAGUUA", "pre-steady-state target cleavage rate": "0.145 ± 0.016"}, {"sequence": "UCCUGCUUCAGCUUGCAUAGUAUUUAGUUA", "pre-steady-state target cleavage rate": "0.312 ± 0.019"}, {"sequence": "UCCUCCUACACCUUGCAAAGUAUUUAGUUA", "pre-steady-state target cleavage rate": "0.118 ± 0.015"}, {"sequence": "UCCUGGAACAGGUUGCAUUGUAUUUAGUUA", "pre-steady-state target cleavage rate": "0.157 ± 0.014"}, {"sequence": "UCCUCCUACAGCUUGCAUUGUAUUUAGUUA", "pre-steady-state target cleavage rate": "0.222 ± 0.014"}, {"sequence": "UCCUGGAUGUGCUUGCAUAGUAUUUAGGUUA", "pre-steady-state target cleavage rate": "0.102 ± 0.019"}, {"sequence": "UCCUCCUAUAGCUUGCAUAGUAUUUAGUUA", "pre-steady-state target cleavage rate": "0.244 ± 0.015"}, {"sequence": "UCCUGGAUCAGCUUACAUAGUAUUUAGUUA", "pre-steady-state target cleavage rate": "0.249 ± 0.014"}, {"sequence": "UCCUCCAACUGCUUGCAUAGUAUUUAGUUA", "pre-steady-state target cleavage rate": "0.256 ± 0.017"}, {"sequence": "UCCUGGAUGUGAUUGCAUAGUAUUUAGUUA", "pre-steady-state target cleavage rate": "0.115 ± 0.015"}, {"sequence": "UCCUGGUACAGGUUGCAUAGUAUUAAGUUA", "pre-steady-state target cleavage rate": "0.326 ± 0.072"}, {"sequence": "UCCUGGAUGUGCUUGCAUAGUAUUUAGUAA", "pre-steady-state target cleavage rate": "0.246 ± 0.031"}, {"sequence": "UCCUGGAACAGCUUAGCAUAGUAUUUAGUUA", "pre-steady-state target cleavage rate": "0.27 ± 0.019"}, {"sequence": "UCCUGGAUCAGCCUUGCAUAGUAUUUAGUUA", "pre-steady-state target cleavage rate": "0.249 ± 0.023"}, {"sequence": "UCCUGGAUAAGCUUGCAUAGUAUUUAGUUA", "pre-steady-state target cleavage rate": "0.276 ± 0.017"}, {"sequence": "UCCUGGUAGAGCUAGCAUAGUAUUUAGUUA", "pre-steady-state target cleavage rate": "0.216 ± 0.019"}, {"sequence": "UCCUGGAACAGCUUCCAAAGUAUUUAGUUA", "pre-steady-state target cleavage rate": "0.137 ± 0.015"}, {"sequence": "UCCUGGUACAGCUUGCAUAGUAUUAUAGUUA", "pre-steady-state target cleavage rate": "0.299 ± 0.034"}, {"sequence": "UCCUGGUUACAGCUUGCAUAGUAUUUAGUUA", "pre-steady-state target cleavage rate": "0.256 ± 0.025"}, {"sequence": "UCCUCCUUCAGCUUGGAUAGUAUUUAGUUA", "pre-steady-state target cleavage rate": "0.242 ± 0.015"}, {"sequence": "UCCUGGAACAGCUUGCAUAGUAUUUAGUUG [g2:g23:cont:t1G]", "pre-steady-state target cleavage rate": "0.252 ± 0.024"}, {"sequence": "UCCUCGAUCAGCUUGCAUAGUAUUUAGUUA", "pre-steady-state target cleavage rate": "0.316 ± 0.017"}]}]}
